Results on 20 molecules are retold here after PubChem BioAssay (EPA / NIEHS).

What is called AC50 is the concentration at which the activity in the assay is half-maximal.

For test [1], the target named is human Opioid Receptor Delta 1 (Opiate D1), OPRD1 (gene 4985) (UniProt P41143). The test can be described thus: NVS_GPCR_hOpiate_D1: NovaScreen (NVS) G Protein-Coupled Receptor Assay for human Opioid Receptor Delta 1 (Opiate D1) (AID 2283280). The gist of the method: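 Membrane preparations from CHO cells bearing the human receptor were incubated 1 h with test chemical, and bound radioligand was counted after filtration. Actives from 25 uM duplicate screening were retested in concentration-response.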
Chain of human Opioid Receptor Delta 1 (Opiate D1), OPRD1 (gene 4985) (P41143 whole entry, looked up): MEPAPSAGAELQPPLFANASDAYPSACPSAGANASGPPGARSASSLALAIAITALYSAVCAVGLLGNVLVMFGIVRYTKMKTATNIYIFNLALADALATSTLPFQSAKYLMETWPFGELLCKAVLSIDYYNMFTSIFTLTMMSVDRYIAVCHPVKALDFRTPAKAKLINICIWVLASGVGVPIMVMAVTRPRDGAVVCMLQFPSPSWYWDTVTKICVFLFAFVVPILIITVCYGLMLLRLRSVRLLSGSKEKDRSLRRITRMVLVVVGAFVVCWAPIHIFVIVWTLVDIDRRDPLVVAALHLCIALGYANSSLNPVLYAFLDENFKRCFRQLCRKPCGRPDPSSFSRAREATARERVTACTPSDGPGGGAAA

The target of test [2] is rat Serotonin, 5-Hydroxytryptamine Receptor 1 (5HT1), Non-Selective Binding, Htr1a (gene 24473) (UniProt P19327). The test can be described thus: NVS_GPCR_r5HT1_NonSelective: NovaScreen (NVS) G Protein-Coupled Receptor Assay for rat Serotonin, 5-Hydroxytryptamine Receptor 1 (5HT1), Non-Selective Binding (AID 2283286). Put shortly: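 Binding of a radioligand to rat cortex membranes is read by filtration and scintillation counting after 1 h. Compounds were screened at 25 uM in duplicate. Actives were then titrated to a top of 50 uM. DMSO is the baseline.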
Chain of rat Serotonin, 5-Hydroxytryptamine Receptor 1 (5HT1), Non-Selective Binding, Htr1a (gene 24473) (P19327 whole entry, looked up): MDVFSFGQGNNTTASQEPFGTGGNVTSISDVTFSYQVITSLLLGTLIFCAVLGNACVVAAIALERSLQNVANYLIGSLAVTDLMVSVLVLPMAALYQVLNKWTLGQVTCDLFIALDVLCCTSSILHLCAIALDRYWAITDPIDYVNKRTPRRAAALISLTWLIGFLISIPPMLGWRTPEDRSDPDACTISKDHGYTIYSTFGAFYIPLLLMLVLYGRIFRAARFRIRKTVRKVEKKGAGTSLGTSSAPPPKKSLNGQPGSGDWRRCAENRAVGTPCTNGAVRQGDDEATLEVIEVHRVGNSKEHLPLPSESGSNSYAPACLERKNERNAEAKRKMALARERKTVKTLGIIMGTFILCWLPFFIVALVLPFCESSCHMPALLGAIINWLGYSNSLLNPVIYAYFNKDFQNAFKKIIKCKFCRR

For test [3], the target named is guinea pig Serotonin, 5-Hydroxytryptamine Receptor 4 (5HT4), HTR4 (gene 100135548) (UniProt O70528). The test can be described thus: NVS_GPCR_g5HT4: NovaScreen (NVS) G Protein-Coupled Receptor Assay for guinea pig Serotonin, 5-Hydroxytryptamine Receptor 4 (5HT4) (AID 2283294). The gist of the method:
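Compounds first screened in duplicate at 25 uM, actives followed up in concentration series. Binding measured as displacement of specific radioligand from guinea pig striatal membranes, 1 h, filter-based scintillation read-out versus DMSO baseline.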

In test [4] the test system is rat Adrenergic, Alpha 1B Receptor (Adra1B), gene 24173. The test can be described thus: NVS_GPCR_rAdra1B: NovaScreen (NVS) G Protein-Coupled Receptor Assay for rat Adrenergic, Alpha 1B Receptor (Adra1B) (AID 2283297). Put shortly: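 Filter-binding radioligand competition on membranes from rat liver, read after 1 h by scintillation counting. Single-concentration duplicate screen at 25 uM, followed by concentration-response on actives, normalised to DMSO.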

Test [5] has as its target human Thromboxane A2 Receptor (TXA2), TBXA2R (gene 6915) (UniProt P21731). The test can be described thus: NVS_GPCR_hTXA2: NovaScreen (NVS) G Protein-Coupled Receptor Assay for human Thromboxane A2 Receptor (TXA2) (AID 2283282).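 Further: actives reduce bound radioligand signal relative to DMSO baseline.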 Put shortly: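 Biochem binding, human platelets, cell-free; competitive radioligand displacement; 1 h; filter radiodetection. 25 uM duplicate primary, conc. series secondary; DMSO neg. ctrl.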

Test [6] addresses mouse Cholecystokinin, CCK1 Receptor (CCKA), Cckar (gene 12425) (UniProt O08786). In words: NVS_GPCR_mCCKAPeripheral: NovaScreen (NVS) G Protein-Coupled Receptor Assay for mouse Cholecystokinin, CCK1 Receptor (CCKA) (AID 2283285). The gist of the method: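 Chemicals were first screened in duplicate at 25 uM, with those meeting threshold (e.g., 30% inhibition) retested in singleton concentration series to 50 uM maximum. Binding of radioligand to mouse pancreatic membranes was read after 2 h by filtration and scintillation counting.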

Test [7] deals with guinea pig Bradykinin Receptor B2 (BK2), BDKRB2 (gene 100135486) (UniProt O70526). The test can be described thus: NVS_GPCR_gBK2: NovaScreen (NVS) G Protein-Coupled Receptor Assay for guinea pig Bradykinin Receptor B2 (BK2) (AID 2283292). Put shortly: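 Guinea pig ileum membrane preparation incubated 1 h with radioligand and test chemical; bound counts measured after filtration. Primary duplicate screening at 25 uM, then singleton concentration series with a 50 uM top dose; DMSO as baseline.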
Chain of guinea pig Bradykinin Receptor B2 (BK2), BDKRB2 (gene 100135486) (O70526 whole entry, looked up): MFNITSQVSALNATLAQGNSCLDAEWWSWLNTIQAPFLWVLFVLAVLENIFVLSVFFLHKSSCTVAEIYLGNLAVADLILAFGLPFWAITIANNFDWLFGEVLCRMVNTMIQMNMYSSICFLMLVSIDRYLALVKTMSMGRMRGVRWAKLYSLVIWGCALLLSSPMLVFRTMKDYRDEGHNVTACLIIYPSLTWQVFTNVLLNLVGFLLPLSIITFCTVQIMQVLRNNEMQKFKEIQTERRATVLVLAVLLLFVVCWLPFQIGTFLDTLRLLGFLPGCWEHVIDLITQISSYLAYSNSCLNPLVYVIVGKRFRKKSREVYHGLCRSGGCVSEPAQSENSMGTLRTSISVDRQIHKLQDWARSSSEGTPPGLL

Test [8] concerns rabbit Platelet Activating Factor Receptor (PAF), gene 100354046. The test can be described thus: NVS_GPCR_rabPAF: NovaScreen (NVS) G Protein-Coupled Receptor Assay for rabbit Platelet Activating Factor Receptor (PAF) (AID 2283287). Put shortly:
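Rabbit platelet membrane preparation; radioligand displacement read by filter-based scintillation counting 1 h after dosing, loss of signal versus DMSO. Primary screen in duplicate at 25 uM, actives followed up in concentration series.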

The target in test [9] is mouse Cholecystokinin, CCK2 Receptor (CCKB), Cckbr (gene 12426) (UniProt P56481). The test can be described thus: NVS_GPCR_mCKKBCentral: NovaScreen (NVS) G Protein-Coupled Receptor Assay for mouse Cholecystokinin, CCK2 Receptor (CCKB) (AID 2283293). The gist of the method: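 Mouse forebrain membrane preparation incubated 2 h with chemical and radioligand; bound radioactivity counted after filtration. Single-concentration duplicate screen at 25 uM, then concentration series to 50 uM max for hits, DMSO as baseline.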

The test system of test [10] is 5-hydroxytryptamine receptor 2C (pig). In words: NVS_GPCR_p5HT2C: NovaScreen (NVS) G Protein-Coupled Receptor Assay for pig Serotonin, 5-Hydroxytryptamine Receptor 2C (5HT2C) (AID 2283288). Put shortly:
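Radioligand displacement on membranes from pig choroid plexus, detected by filter scintillation counting after 1 h. Tested first at a single 25 uM in duplicate, then in concentration-response for actives; DMSO served as baseline.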

Test [11] deals with rat Adrenergic, Alpha 1, Non-selective Receptor (Adra1), Adra1a (gene 29412) (UniProt P43140). In words: NVS_GPCR_rAdra1_NonSelective: NovaScreen (NVS) G Protein-Coupled Receptor Assay for rat Adrenergic, Alpha 1, Non-selective Receptor (Adra1) (AID 2283289). The gist of the method:
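Chemicals first screened in duplicate at 25 uM, then actives tested in concentration series up to 50 uM. Binding measured as displacement of radioligand from rat forebrain membrane receptors, 1 h, filtration with scintillation readout; DMSO baseline.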

Test [12] deals with rat Serotonin, 5-Hydroxytryptamine Receptor (5HT), Non-Selective Binding, Htr1a (gene 24473) (UniProt P19327). In words: NVS_GPCR_r5HT_NonSelective: NovaScreen (NVS) G Protein-Coupled Receptor Assay for rat Serotonin, 5-Hydroxytryptamine Receptor (5HT), Non-Selective Binding (AID 2283295). Put shortly: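 Rat cortex membrane preparation incubated 1 h with radioligand and test chemical; bound radioactivity counted after filtration. Screening began in duplicate at 25 uM with concentration-series follow-up; fitting relative to DMSO.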
Chain of rat Serotonin, 5-Hydroxytryptamine Receptor (5HT), Non-Selective Binding, Htr1a (gene 24473) (P19327 whole entry, looked up): as the sequence (P19327 whole entry, looked up) above

Test [13] addresses rat Adrenergic, Alpha 1A Receptor (Adra1A), Adra1a (gene 29412) (UniProt P43140). In words: NVS_GPCR_rAdra1A: NovaScreen (NVS) G Protein-Coupled Receptor Assay for rat Adrenergic, Alpha 1A Receptor (Adra1A) (AID 2283296). The gist of the method: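 Filter radiodetection after 1 h competitive binding on CEC-pretreated rat cortical membranes. Duplicate single-point screening at 25 uM; active chemicals retested across concentration series.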

Test [14] deals with rat Adrenergic Receptor, Alpha 2 (Adra2), Non-selective Binding, Adra2a (gene 25083) (UniProt P22909). In words: NVS_GPCR_rAdra2_NonSelective: NovaScreen (NVS) G Protein-Coupled Receptor Assay for rat Adrenergic Receptor, Alpha 2 (Adra2), Non-selective Binding (AID 2283299). The gist of the method:
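Filter-based scintillation counting of radioligand binding to rat cortical membrane receptors, measured 1.25 hours post-dosing; loss of signal versus DMSO indicates displacement. Initial single-concentration duplicate at 25 uM, then concentration series.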

Test [15] deals with human Opioid Receptor Mu (Opiate Mu), OPRM1 (gene 4988) (UniProt P35372). The test can be described thus: NVS_GPCR_hOpiate_mu: NovaScreen (NVS) G Protein-Coupled Receptor Assay for human Opioid Receptor Mu (Opiate Mu) (AID 2283290).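 Further: hits lower bound tracer signal versus DMSO meaning displacement of the ligand.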 The gist of the method: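 Primary screen in duplicate at 25 uM, with actives followed in concentration series. CHO-derived receptor membranes, cell-free; bound radioligand read by scintillation counting after filtration at 2.5 h, decrease scored against DMSO.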
Chain of human Opioid Receptor Mu (Opiate Mu), OPRM1 (gene 4988) (P35372 whole entry, looked up): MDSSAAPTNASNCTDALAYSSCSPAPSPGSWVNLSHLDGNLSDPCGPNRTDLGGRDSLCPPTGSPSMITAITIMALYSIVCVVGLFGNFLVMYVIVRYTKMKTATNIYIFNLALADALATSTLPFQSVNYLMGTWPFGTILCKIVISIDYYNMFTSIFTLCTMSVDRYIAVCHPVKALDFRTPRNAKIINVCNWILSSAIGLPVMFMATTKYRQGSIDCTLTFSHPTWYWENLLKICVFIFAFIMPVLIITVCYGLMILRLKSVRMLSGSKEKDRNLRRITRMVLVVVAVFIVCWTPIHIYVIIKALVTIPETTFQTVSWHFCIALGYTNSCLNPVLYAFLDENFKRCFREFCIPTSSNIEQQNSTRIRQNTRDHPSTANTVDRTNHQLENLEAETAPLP

The target in test [16] is human Purinergic Receptor P2Y, P2RY1 (gene 5028) (UniProt P47900). In words: NVS_GPCR_hPY2: NovaScreen (NVS) G Protein-Coupled Receptor Assay for human Purinergic Receptor P2Y (AID 2283281). Put shortly: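 Filtration scintillation readout of radioligand displacement on U937 extract, measured 1 h post-dosing. Single 25 uM duplicate screen, then singleton concentration series to 50 uM for chemicals passing threshold; DMSO as baseline.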
Chain of human Purinergic Receptor P2Y, P2RY1 (gene 5028) (P47900 whole entry, looked up): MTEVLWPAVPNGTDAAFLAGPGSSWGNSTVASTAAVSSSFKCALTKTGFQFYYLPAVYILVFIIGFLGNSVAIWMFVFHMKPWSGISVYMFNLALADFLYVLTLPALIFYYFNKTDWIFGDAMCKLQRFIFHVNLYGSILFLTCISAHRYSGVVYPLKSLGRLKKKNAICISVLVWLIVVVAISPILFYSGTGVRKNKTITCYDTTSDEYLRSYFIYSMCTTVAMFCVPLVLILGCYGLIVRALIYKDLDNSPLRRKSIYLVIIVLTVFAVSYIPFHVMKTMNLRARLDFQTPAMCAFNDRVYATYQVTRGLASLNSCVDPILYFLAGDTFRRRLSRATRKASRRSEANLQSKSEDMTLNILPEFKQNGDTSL

The target of test [17] is rat Adrenergic Receptor, Beta (Adrb), Non-selective Binding, Adrb1 (gene 24925) (UniProt P18090). The test can be described thus: NVS_GPCR_rAdrb_NonSelective: NovaScreen (NVS) G Protein-Coupled Receptor Assay for rat Adrenergic Receptor, Beta (Adrb), Non-selective Binding (AID 2283298). The gist of the method:
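Rat cortical membranes incubated 1 h with beta-adrenergic radioligand and test chemical; bound ligand measured by filtration and scintillation counting. Screen at 25 uM duplicate, then concentration series with 50 uM maximum; loss of signal versus DMSO.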

The target in test [18] is human Orphanin, Opioid Related Nociceptin Receptor 1 (ORL1), OPRL1 (gene 4987) (UniProt P41146). In words: NVS_GPCR_hORL1: NovaScreen (NVS) G Protein-Coupled Receptor Assay for human Orphanin, Opioid Related Nociceptin Receptor 1 (ORL1) (AID 2283283). The gist of the method: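 Cell-free binding using HEK293-derived receptor protein: radioligand displacement measured by filter scintillation 1 hour after dosing. Primary testing at 25 uM in duplicate, followed by singleton concentration series up to 50 uM; DMSO served as negative control.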
Chain of human Orphanin, Opioid Related Nociceptin Receptor 1 (ORL1), OPRL1 (gene 4987) (P41146 whole entry, looked up): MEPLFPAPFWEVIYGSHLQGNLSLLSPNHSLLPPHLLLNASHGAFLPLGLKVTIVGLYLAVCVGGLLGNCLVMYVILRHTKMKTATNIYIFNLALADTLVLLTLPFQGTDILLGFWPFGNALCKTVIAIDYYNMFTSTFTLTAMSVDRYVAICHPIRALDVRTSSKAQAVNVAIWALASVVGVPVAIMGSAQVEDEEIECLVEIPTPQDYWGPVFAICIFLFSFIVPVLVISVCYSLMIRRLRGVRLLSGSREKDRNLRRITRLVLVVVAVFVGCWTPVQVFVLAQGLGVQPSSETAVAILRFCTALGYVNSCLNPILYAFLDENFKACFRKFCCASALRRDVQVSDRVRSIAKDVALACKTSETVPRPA

Results filed as inconclusive are left out. The source made the active and inactive calls. How the source made its calls: active means hit-call score of the fitted dose curve at least 0.9, where 1 is the maximum; inconclusive means response in the unintended direction; inactive means score below 0.9.

Chain of human Thromboxane A2 Receptor (TXA2), TBXA2R (gene 6915) (P21731 whole entry, looked up): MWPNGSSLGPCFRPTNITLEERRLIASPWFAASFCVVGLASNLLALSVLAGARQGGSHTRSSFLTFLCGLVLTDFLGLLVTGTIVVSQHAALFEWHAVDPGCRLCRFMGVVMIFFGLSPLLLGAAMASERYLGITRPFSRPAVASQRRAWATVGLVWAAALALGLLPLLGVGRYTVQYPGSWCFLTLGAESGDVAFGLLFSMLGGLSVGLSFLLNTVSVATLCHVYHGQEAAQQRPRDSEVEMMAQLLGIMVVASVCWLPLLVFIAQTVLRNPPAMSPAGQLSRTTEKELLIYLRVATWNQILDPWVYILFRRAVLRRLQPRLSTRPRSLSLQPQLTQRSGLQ
Chain of guinea pig Serotonin, 5-Hydroxytryptamine Receptor 4 (5HT4), HTR4 (gene 100135548) (O70528 whole entry, looked up): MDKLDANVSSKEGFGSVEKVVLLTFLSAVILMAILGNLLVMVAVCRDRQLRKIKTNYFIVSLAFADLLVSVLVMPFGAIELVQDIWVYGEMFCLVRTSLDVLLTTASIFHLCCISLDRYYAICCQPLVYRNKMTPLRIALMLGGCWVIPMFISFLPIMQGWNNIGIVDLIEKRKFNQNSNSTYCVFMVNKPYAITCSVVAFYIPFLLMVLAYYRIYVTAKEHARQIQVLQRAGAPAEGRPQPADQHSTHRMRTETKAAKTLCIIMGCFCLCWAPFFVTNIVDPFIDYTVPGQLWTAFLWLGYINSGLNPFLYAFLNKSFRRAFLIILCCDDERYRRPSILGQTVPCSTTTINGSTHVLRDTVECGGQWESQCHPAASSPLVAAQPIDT
Chain of rat Adrenergic, Alpha 1A Receptor (Adra1A), Adra1a (gene 29412) (P43140 whole entry, looked up): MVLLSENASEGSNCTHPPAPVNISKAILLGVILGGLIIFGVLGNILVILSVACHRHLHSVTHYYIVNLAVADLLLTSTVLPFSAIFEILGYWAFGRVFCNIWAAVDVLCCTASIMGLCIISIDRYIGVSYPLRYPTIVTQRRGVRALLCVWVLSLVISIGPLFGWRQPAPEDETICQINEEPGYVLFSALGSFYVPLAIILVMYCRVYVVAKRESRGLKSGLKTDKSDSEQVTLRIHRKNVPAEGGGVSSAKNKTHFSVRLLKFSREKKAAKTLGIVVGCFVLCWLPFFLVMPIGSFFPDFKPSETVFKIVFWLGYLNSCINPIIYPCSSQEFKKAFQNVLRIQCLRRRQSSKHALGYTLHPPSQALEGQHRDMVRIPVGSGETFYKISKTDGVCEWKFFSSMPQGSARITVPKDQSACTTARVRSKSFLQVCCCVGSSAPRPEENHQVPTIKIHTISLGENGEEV
Chain of rat Adrenergic, Alpha 1, Non-selective Receptor (Adra1), Adra1a (gene 29412) (P43140 whole entry, looked up): as above
Chain of rat Adrenergic Receptor, Beta (Adrb), Non-selective Binding, Adrb1 (gene 24925) (P18090 whole entry, looked up): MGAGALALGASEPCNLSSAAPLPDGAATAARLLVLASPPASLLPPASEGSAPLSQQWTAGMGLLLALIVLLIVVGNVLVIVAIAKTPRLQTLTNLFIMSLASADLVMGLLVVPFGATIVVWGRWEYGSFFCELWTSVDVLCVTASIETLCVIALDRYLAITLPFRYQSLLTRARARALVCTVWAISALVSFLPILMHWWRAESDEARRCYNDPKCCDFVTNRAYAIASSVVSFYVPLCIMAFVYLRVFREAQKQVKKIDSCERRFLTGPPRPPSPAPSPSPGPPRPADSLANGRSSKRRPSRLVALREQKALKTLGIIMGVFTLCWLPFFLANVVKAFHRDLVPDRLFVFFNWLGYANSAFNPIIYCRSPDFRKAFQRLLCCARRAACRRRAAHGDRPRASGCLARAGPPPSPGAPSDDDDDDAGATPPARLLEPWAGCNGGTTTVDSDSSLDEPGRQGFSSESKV

Turning to `COc1cc(S(=O)(=O)O)c(C)cc1N=Nc1c(O)ccc2cc(S(=O)(=O)O)ccc12`, the AC50 in [1] was 30 µM (active); in test [2] it was 17.1 µM (active); in test [3], 41.9 µM (active). The molecule was classed as inactive in test [4].

As to `COc1cc(-c2nc(NC(=O)c3cc4cc(C)cc(C)c4n3CC(=O)O)sc2CCC2CCCCC2)c(OC)cc1Cl`, the result in test [5] was inactive. In test [6], the AC50 is 0.178 µM (active).

For the molecule `CCCCCCCCCCC`, in test [7], the outcome was inactive.

Take `COc1ccc(S(=O)(=O)N2C(=O)[C@@](c3ccccc3OC)(N3C[C@H](O)C[C@H]3C(=O)N(C)C)c3cc(Cl)ccc32)c(OC)c1`: the result in test [1] and in test [5] was inactive. Besides, the half-maximal activity concentration (AC50) in [8] was 12.3 µM (active); in test [9], 25 µM (active).

With `NC(=O)Cn1c(=O)cc(CCN2CCN(c3nccc4sccc34)CC2)c2ccc(F)cc21`, the AC50 in [2] is 0.47 µM (active); in test [10], 0.00974 µM (active); in test [11], 0.0868 µM (active); in [12], 0.0315 µM (active); in test [13], 0.258 µM (active); in [4], 0.595 µM (active). For the same molecule, the AC50 in [14] was 0.167 µM (active).

Regarding `CCCCCCC(=O)OCC`, the molecule was classed as inactive in [3].

`Nc1nc(N)c2nc(CNc3ccc(C(=O)N[C@@H](CCC(=O)O)C(=O)O)cc3)cnc2n1`: the molecule was called inactive in test [1]. In [15], the AC50 is 5.21 µM (active).

Regarding `O=C(O)CCCCC(=O)O`, the molecule was classed as inactive in [16].

Regarding `CCc1c(C(=O)NN2CCCCC2)nn(-c2ccc(Cl)cc2Cl)c1-c1ccc(Br)cc1`, the result in test [1], in test [15] and in test [3] was inactive. The AC50 in test [12] was 12 µM (active).

With `Cc1oc(-c2ccccc2)nc1CCOc1cccc2c1ccn2CCC(=O)O`, the AC50 in test [5] was 1.33 µM (active).

With `CN1CCN(Cc2cc(-c3ccc4[nH]c(=O)oc4c3)co2)[C@@H](c2ccc(F)cc2)C1`, in test [8], the outcome was inactive. Moreover, the AC50 in test [10] is 0.25 µM (active); in test [11], 8.23 µM (active); in test [15], 22 µM (active); in [12] it was 0.0493 µM (active); in test [13] it was 10.3 µM (active); in test [4] it was 22 µM (active).

Regarding `CNCc1cc(F)ccc1Oc1ccc(Cl)c(Cl)c1`, the molecule was classed as inactive in test [5]. For the same molecule, the AC50 in test [17] was 12.2 µM (active).

Take `CC(C)(C)c1cc(O)c(C(C)(C)C)cc1O`: the result in test [5] was inactive.

On to `Cc1nc(C)nc(N2C[C@@H](C)N(c3ccnc([C@@H](C)O)n3)[C@@H](C)C2)n1`, for which the molecule was called inactive in [3].

For the molecule `C=CCOC(=O)c1ccccc1C(=O)OCC=C`, the AC50 in test [10] was 25 µM (active).

On to `COc1cc(C=O)ccc1O`, for which, in test [7], the molecule was called inactive.

As for `Oc1ccc2ccccc2c1N=Nc1ccccc1`, the AC50 in test [15] is 37.4 µM (active).

With `COCCOC[C@H](CC1(C(=O)NC2CCC(C(=O)O)CC2)CCCC1)C(=O)Oc1ccc2c(c1)CCC2` (stereo not given in full), the molecule was classed as inactive in test [18] and in [2].

`C=CCc1ccc(O)c(OC)c1`: the result in test [10] was inactive.

For `Nc1ccc2c(c1)C(=O)c1ccccc1C2=O`, in [1], the AC50 is 38.4 µM (active).
